# Measurements taken from PubChem BioAssay (NCI).
# About 79,000 compounds went through this panel and 15% of them were active in at least one assay; those are over-represented in the sample as a whole. Activity calls are given as the source filed them. Rule as the data show it: active = growth inhibition above about 70%; inactive = the rest.
# How the values were obtained:
# [1] = NCI Yeast Anticancer Drug Screen. Data for the rad52 strain (AID 147);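 also: 0% = growth of vehicle-treated control cultures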; conditions: S. cerevisiae rad52 mutant growth inhibition, active compounds read high
# Method in brief: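 DNA repair-defective yeast; compound exposure; growth scored against vehicle controls.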
# [2] = NCI Yeast Anticancer Drug Screen. Data for the rad50EPP+ strain (AID 151);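 also: 0% = growth of vehicle-treated control cultures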; conditions: S. cerevisiae rad50 mutant strain, active compounds read high
# Method in brief: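 rad50EPP+ yeast treated with test compounds. Readout: growth vs vehicle control.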
# [3] = NCI Yeast Anticancer Drug Screen. Data for the mgt1 strain (AID 153); conditions: S. cerevisiae mgt1 mutant growth inhibition, active compounds read high
# Method in brief: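 Growth inhibition relative to vehicle controls was scored for the mgt1 yeast strain after compound exposure.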
# [4] = NCI Yeast Anticancer Drug Screen. Data for the rad50 strain (AID 155);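 also: 0% = growth of vehicle-only cultures of the same strain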; conditions: S. cerevisiae rad50 strain growth inhibition, active compounds read high
# Method in brief: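 DNA repair mutant yeast, compound exposure, growth read-out; inhibition is taken relative to vehicle.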
# [5] = NCI Yeast Anticancer Drug Screen. Data for the mec2-1 strain (AID 157); conditions: S. cerevisiae mec2-1 strain, active compounds read high
# Method in brief: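 Growth inhibition is read against vehicle-treated controls after compound exposure of the mec2-1 yeast strain, which is defective in DNA damage repair or cell cycle control.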
# [6] = NCI Yeast Anticancer Drug Screen. Data for the rad14 strain (AID 159);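 also: 0% = growth of vehicle-treated control cultures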; conditions: S. cerevisiae rad14 strain growth inhibition, active compounds read high
# Method in brief: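 DNA repair-defective yeast, compound-exposed; % growth inhibition derived by comparison with vehicle-treated controls.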
# [7] = NCI Yeast Anticancer Drug Screen. Data for the sgs1 mgt1 strain (AID 161);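 also: 0% = growth of cultures given vehicle only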; conditions: S. cerevisiae sgs1 mgt1 strain, active compounds read high
# Method in brief: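 Compounds are added to genetically altered yeast, and growth is compared with cultures given vehicle alone to give percent inhibition.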
# [8] = NCI Yeast Anticancer Drug Screen. Data for the cln2 rad14 strain (AID 165);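 also: 0% = growth equal to vehicle treated cultures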; conditions: S. cerevisiae cln2 rad14 strain, active compounds read high
# Method in brief: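 Growth inhibition, relative to vehicle-treated controls, is the read-out. The test organism is a yeast strain with defined genetic alterations, cln2 rad14.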
# [9] = NCI Yeast Anticancer Drug Screen. Data for the bub3 strain (AID 167); conditions: S. cerevisiae bub3 mutant strain, active compounds read high
# Method in brief: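 In this screen, a yeast mutant lacking normal mitotic checkpoint function is challenged with compound. Relative growth versus vehicle gives the inhibition value.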
# [10] = NCI Yeast Anticancer Drug Screen. Data for the wt2 strain (AID 169);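 also: 0% = growth of vehicle-treated yeast cultures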; conditions: S. cerevisiae wt2 strain growth inhibition, active compounds read high
# Method in brief: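 Compound exposure of yeast; growth compared with vehicle controls; inhibition reported.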
# [11] = NCI Yeast Anticancer Drug Screen. Data for the mlh1 strain (AID 171);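 also: 0% = growth of vehicle-treated control cultures of the same strain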; conditions: S. cerevisiae mlh1 strain growth inhibition, active compounds read high
# Method in brief: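 Compounds are applied to a genetically altered yeast strain, and its growth is compared with that of vehicle-treated cultures to give percent inhibition.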
# [12] = NCI Yeast Anticancer Drug Screen. Data for the sgs1 strain (AID 173);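 also: 0% = growth of vehicle-only control cultures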; conditions: S. cerevisiae sgs1 mutant, active compounds read high
# Method in brief: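 Compounds applied to genetically altered yeast; growth compared with vehicle-treated cultures to give % inhibition.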
# [13] = NCI Yeast Anticancer Drug Screen. Data for the mlh1 rad18 strain (AID 175); conditions: S. cerevisiae mlh1 rad18 strain growth inhibition, active compounds read high
# Method in brief: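 Cells of a genetically altered yeast strain, deficient in DNA damage repair, were treated with compound. Their growth was then compared with that of vehicle-treated cultures to give inhibition.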
# [14] = NCI Yeast Anticancer Drug Screen. Data for the rad18 strain (AID 177); conditions: S. cerevisiae rad18 mutant growth inhibition, active compounds read high
# Method in brief: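 Compounds are applied to a repair-deficient yeast strain, and growth is compared with that of vehicle-treated cultures to give percent inhibition.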
# [15] = NCI Yeast Anticancer Drug Screen. Data for the wt1 strain (AID 149);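 also: 0% = growth of vehicle-treated wt1 cultures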; conditions: S. cerevisiae wt1 strain (SPY 50644) growth inhibition, active compounds read high
# Method in brief: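 wt1 strain grown with compound or vehicle; inhibition taken from the growth difference.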
# [16] = NCI Yeast Anticancer Drug Screen. Data for the CLN2oe strain (AID 163);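 also: 0% = growth of vehicle-only control cultures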; conditions: S. cerevisiae CLN2oe strain, active compounds read high
# Method in brief: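 Compound-treated yeast; growth vs vehicle ctrl = % inhibition. Genetically altered strain (cell-cycle control).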
# [17] = at 5.0 µM (retest, dose inferred, filed as 0.5)
# [18] = at 50.0 µM (retest, dose inferred, filed as 5.0)
structure (smiles),measurement,setting,value
COc1cc(N)ccc1Nc1c2ccccc2nc2ccccc12,growth inhibition,[1]; at 1.2 µM,-4% (inactive)
same,growth inhibition,[1]; at 3.7 µM,33% (inactive)
same,growth inhibition,[1]; at 11.0 µM,70% (active)
same,growth inhibition,[1]; at 33.0 µM,82% (active)
same,growth inhibition,[1]; at 100.0 µM,86% (active)
same,growth inhibition,[2]; at 1.2 µM,-9% (inactive)
same,growth inhibition,[2]; at 3.7 µM,-11% (inactive)
same,growth inhibition,[2]; at 11.0 µM,10% (inactive)
same,growth inhibition,[2]; at 33.0 µM,59% (inactive)
same,growth inhibition,[2]; at 100.0 µM,88% (active)
same,growth inhibition,[3]; at 1.2 µM,2% (inactive)
same,growth inhibition,[3]; at 3.7 µM,25% (inactive)
same,growth inhibition,[3]; at 11.0 µM,32% (inactive)
same,growth inhibition,[3]; at 33.0 µM,51% (inactive)
same,growth inhibition,[3]; at 100.0 µM,89% (active)
same,growth inhibition,[4]; at 1.2 µM,6% (inactive)
same,growth inhibition,[4]; at 3.7 µM,32% (inactive)
same,growth inhibition,[4]; [17],90% (active)
same,growth inhibition,[4]; at 11.0 µM,74% (active)
same,growth inhibition,[4]; at 33.0 µM,89% (active)
same,growth inhibition,[4]; [18],95% (active)
same,growth inhibition,[4]; at 50.0 µM,36.3% (inactive)
same,growth inhibition,[4]; at 100.0 µM,91% (active)
same,growth inhibition,[5]; at 1.2 µM,-45% (inactive)
same,growth inhibition,[5]; at 3.7 µM,-30% (inactive)
same,growth inhibition,[5]; [17],20% (inactive)
same,growth inhibition,[5]; at 11.0 µM,-27% (inactive)
same,growth inhibition,[5]; at 33.0 µM,2% (inactive)
same,growth inhibition,[5]; [18],92% (active)
same,growth inhibition,[5]; at 50.0 µM,42.4% (inactive)
same,growth inhibition,[5]; at 100.0 µM,84% (active)
same,growth inhibition,[6]; at 1.2 µM,-43% (inactive)
same,growth inhibition,[6]; at 3.7 µM,-25% (inactive)
same,growth inhibition,[6]; at 11.0 µM,-5% (inactive)
same,growth inhibition,[6]; at 33.0 µM,13% (inactive)
same,growth inhibition,[6]; at 100.0 µM,66% (inactive)
same,growth inhibition,[7]; [17],58% (inactive)
same,growth inhibition,[7]; [18],97% (active)
same,growth inhibition,[7]; at 50.0 µM,84.9% (active)
same,growth inhibition,[8]; [17],40% (inactive)
same,growth inhibition,[8]; [18],83% (active)
same,growth inhibition,[8]; at 50.0 µM,80.8% (active)
same,growth inhibition,[9]; at 1.2 µM,8% (inactive)
same,growth inhibition,[9]; at 3.7 µM,15% (inactive)
same,growth inhibition,[9]; [17],42% (inactive)
same,growth inhibition,[9]; at 11.0 µM,14% (inactive)
same,growth inhibition,[9]; at 33.0 µM,28% (inactive)
same,growth inhibition,[9]; [18],86% (active)
same,growth inhibition,[9]; at 50.0 µM,63% (inactive)
same,growth inhibition,[9]; at 100.0 µM,85% (active)
same,growth inhibition,[10]; at 1.2 µM,6% (inactive)
same,growth inhibition,[10]; at 3.7 µM,9% (inactive)
same,growth inhibition,[10]; at 11.0 µM,9% (inactive)
same,growth inhibition,[10]; at 33.0 µM,31% (inactive)
same,growth inhibition,[10]; at 100.0 µM,86% (active)
same,growth inhibition,[11]; at 1.2 µM,-24% (inactive)
same,growth inhibition,[11]; at 3.7 µM,-15% (inactive)
same,growth inhibition,[11]; at 11.0 µM,-16% (inactive)
same,growth inhibition,[11]; at 33.0 µM,11% (inactive)
same,growth inhibition,[11]; at 100.0 µM,80% (active)
same,growth inhibition,[12]; at 1.2 µM,-16% (inactive)
same,growth inhibition,[12]; at 3.7 µM,1% (inactive)
same,growth inhibition,[12]; at 11.0 µM,-4% (inactive)
same,growth inhibition,[12]; at 33.0 µM,36% (inactive)
same,growth inhibition,[12]; at 100.0 µM,92% (active)
same,growth inhibition,[13]; [17],81% (active)
same,growth inhibition,[13]; [18],94% (active)
same,growth inhibition,[13]; at 50.0 µM,65.7% (inactive)
same,growth inhibition,[14]; at 1.2 µM,-2% (inactive)
same,growth inhibition,[14]; at 3.7 µM,-11% (inactive)
same,growth inhibition,[14]; at 11.0 µM,-4% (inactive)
same,growth inhibition,[14]; at 33.0 µM,7% (inactive)
same,growth inhibition,[14]; at 100.0 µM,82% (active)
CC(=O)CC(=O)/C=C/c1cccs1,growth inhibition,[1]; at 1.2 µM,-15% (inactive)
same,growth inhibition,[1]; at 3.7 µM,-8% (inactive)
same,growth inhibition,[1]; at 11.0 µM,6% (inactive)
same,growth inhibition,[1]; at 33.0 µM,26% (inactive)
same,growth inhibition,[1]; at 100.0 µM,86% (active)
same,growth inhibition,[15]; at 1.2 µM,-25% (inactive)
same,growth inhibition,[15]; at 3.7 µM,-23% (inactive)
same,growth inhibition,[15]; at 11.0 µM,-22% (inactive)
same,growth inhibition,[15]; at 33.0 µM,-19% (inactive)
same,growth inhibition,[15]; at 100.0 µM,59% (inactive)
same,growth inhibition,[4]; at 1.2 µM,-3% (inactive)
same,growth inhibition,[4]; at 3.7 µM,-5% (inactive)
same,growth inhibition,[4]; [17],97% (active)
same,growth inhibition,[4]; at 11.0 µM,18% (inactive)
same,growth inhibition,[4]; at 33.0 µM,76% (active)
same,growth inhibition,[4]; [18],100% (active)
same,growth inhibition,[4]; at 50.0 µM,68.7% (inactive)
same,growth inhibition,[4]; at 100.0 µM,92% (active)
same,growth inhibition,[5]; at 1.2 µM,-36% (inactive)
same,growth inhibition,[5]; at 3.7 µM,-38% (inactive)
same,growth inhibition,[5]; [17],94% (active)
same,growth inhibition,[5]; at 11.0 µM,-21% (inactive)
same,growth inhibition,[5]; at 33.0 µM,10% (inactive)
same,growth inhibition,[5]; [18],99% (active)
same,growth inhibition,[5]; at 50.0 µM,50% (inactive)
same,growth inhibition,[5]; at 100.0 µM,77% (active)
same,growth inhibition,[6]; at 1.2 µM,-12% (inactive)
same,growth inhibition,[6]; at 3.7 µM,-9% (inactive)
same,growth inhibition,[6]; at 11.0 µM,6% (inactive)
same,growth inhibition,[6]; at 33.0 µM,8% (inactive)
same,growth inhibition,[6]; at 100.0 µM,89% (active)
same,growth inhibition,[16]; at 1.2 µM,-27% (inactive)
same,growth inhibition,[16]; at 3.7 µM,-30% (inactive)
same,growth inhibition,[16]; at 11.0 µM,-24% (inactive)
same,growth inhibition,[16]; at 33.0 µM,2% (inactive)
same,growth inhibition,[16]; at 100.0 µM,38% (inactive)
same,growth inhibition,[8]; [17],15% (inactive)
same,growth inhibition,[8]; [18],72% (active)
same,growth inhibition,[8]; at 50.0 µM,32.1% (inactive)
same,growth inhibition,[9]; at 1.2 µM,2% (inactive)
same,growth inhibition,[9]; at 3.7 µM,-10% (inactive)
same,growth inhibition,[9]; [17],-1% (inactive)
same,growth inhibition,[9]; at 11.0 µM,-27% (inactive)
same,growth inhibition,[9]; at 33.0 µM,21% (inactive)
same,growth inhibition,[9]; [18],53% (inactive)
same,growth inhibition,[9]; at 50.0 µM,19% (inactive)
same,growth inhibition,[9]; at 100.0 µM,90% (active)
same,growth inhibition,[10]; at 1.2 µM,-17% (inactive)
same,growth inhibition,[10]; at 3.7 µM,-17% (inactive)
same,growth inhibition,[10]; at 11.0 µM,-9% (inactive)
same,growth inhibition,[10]; at 33.0 µM,-10% (inactive)
same,growth inhibition,[10]; at 100.0 µM,84% (active)
same,growth inhibition,[11]; at 1.2 µM,-21% (inactive)
same,growth inhibition,[11]; at 3.7 µM,-24% (inactive)
same,growth inhibition,[11]; at 11.0 µM,-1% (inactive)
same,growth inhibition,[11]; at 33.0 µM,16% (inactive)
same,growth inhibition,[11]; at 100.0 µM,88% (active)
same,growth inhibition,[12]; at 1.2 µM,-18% (inactive)
same,growth inhibition,[12]; at 3.7 µM,-8% (inactive)
same,growth inhibition,[12]; at 11.0 µM,26% (inactive)
same,growth inhibition,[12]; at 33.0 µM,30% (inactive)
same,growth inhibition,[12]; at 100.0 µM,93% (active)
same,growth inhibition,[14]; at 1.2 µM,-20% (inactive)
same,growth inhibition,[14]; at 3.7 µM,-26% (inactive)
same,growth inhibition,[14]; at 11.0 µM,12% (inactive)
same,growth inhibition,[14]; at 33.0 µM,20% (inactive)
same,growth inhibition,[14]; at 100.0 µM,88% (active)
